According to PubChem BioAssay (NCI):
“And” between values parts separate entries of the source, which are not always exact repeats. Equal entries are not always repeated. This is part of a sample that, as a whole, favours compounds with a hit. Of some 83,000 tested, about 20% had one in any assay.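 Testing used 96-well plates and a 48-hour single-concentration exposure. Example: -40 means 40% of the starting cells died.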 The source made the active and inactive calls. How the source made its calls: active means growth percent below 10; inactive means the rest.

These compounds were tested on MDA-MB-468 breast (assay: NCI-60 one-dose screen, 48 h (100 = growth as untreated, 0 = no growth, -100 = all killed)). Conditions: 10 µM unless noted.

Row | SMILES | growth
1 | O=C(CCl)Oc1ccc([N+](=O)[O-])cc1 | 112% (inactive)
2 | COc1cc2c3c(cc4c5c(ccc4c3c1OC)OCO5)N(CCN(C)C)C2=O | -48.8% (active)
3 | O=C(CC(=O)c1cccc(Cl)c1)c1cccc(Cl)c1 | 41.7% (inactive)
4 | COc1ccc(C2c3sc4c(C)cccc4c3Oc3nc(CC(=O)Nc4ccccc4)[nH]c(=O)c32)cc1 (stereo not given) | 18.6% (inactive)
5 | C=CCn1c(CN2CCN(c3cc4c(cc3F)c(=O)c(C(=O)O)cn4C3CC3)CC2)n[nH]c1=S | 105% (inactive)
6 | CCOC(=O)c1c(C)oc2ncnc(N3CCN(C(=O)COc4ccc(C(C)(C)C)cc4)CC3)c12 | 60.9% (inactive)
7 | CS(=O)(=O)c1ccc(-c2[nH]c3ccc(F)cc3c2/C=N/NC(N)=S)cc1 | 8.01% (active)
8 | C=C(C)[C@@H]1CC[C@]2(C(=O)NC(COC(=O)C(Cl)Cl)(COC(=O)C(Cl)Cl)COC(=O)C(Cl)Cl)CC[C@]3(C)[C@H](CC[C@@H]4[C@@]5(C)CC[C@H](OC(C)=O)C(C)(C)[C@@H]5CC[C@]43C)[C@@H]12 | 61.7% (inactive)
9 | CC(=O)N1N=C(c2cccc(Nc3ccncc3)c2)CC1c1ccccc1 (stereo not given) | 79.8% (inactive)
10 | CCN(CC)CCCN1C(=O)c2c(c(C)c3c(oc4cc(O)ccc43)c2C)C1=O | 102% (inactive)
11 | O=C(c1ccccc1)C1OC1C(=O)c1ccccc1 (stereo not given) | 0.0075% (active)
12 | Clc1ccccc1-c1nc2ccccc2[nH]1 | 88.3% (inactive)
13 | CC1(C)CC[C@]2(C(=O)O)CC[C@]3(C)C(=CCC4[C@@]5(C)C[C@@H](O)[C@@H]6OC(c7cccc([N+](=O)[O-])c7)OC[C@@]6(C)C5CC[C@]43C)C2C1 (stereo not given in full) | 76% (inactive)
14 | Cn1ccnc1C(=O)/C=C/c1ccc(C(=O)Nc2ccc(Cl)cc2)cc1 | 12.1% (inactive)
15 | N#CC1=C(N)Oc2cc(N)ccc2C1c1cccnc1 (stereo not given) | 97.9% (inactive)
16 | O=C(/C=C/c1cc(-c2ccc3c(c2)OCO3)n[nH]1)c1ccc2c(c1)OCO2 | 77.2% (inactive)
17 | CC/C(=C(/c1ccc(OCCN(C)C)cc1)c1ccc(OC(=O)CCCCCCCCC(=O)c2c(C)[nH]c(/C=C3\N=C(c4ccc[nH]4)C=C3OC)c2C)cc1)c1ccccc1 | 53.4% (inactive)
18 | Nc1n[nH]c2ccc([C@@H]3Nc4ccc5cn[nH]c5c4[C@H]4C5CCC(C5)[C@@H]34)cc12 (stereo not given in full) | -6.84% (active)
19 | CN1C(=O)N(C)C2C1NN=c1s/c(=C\c3ccc(Cl)cc3Cl)c(=O)n12 (stereo not given) | 27.4% (inactive)
20 | O=c1ccc2nc(-c3ccccc3)nn(-c3ccccn3)c-2c1 | -65.2% (active)

Row | SMILES | growth
21 | Cc1cc(C)c(OC(=O)CSc2nc3ccccc3c(=O)n2CCc2ccccc2)cc1C | 101% (inactive)
22 | O=C1C=CC(=O)N1c1ccccn1 | 114% (inactive)
23 | CCOC(=O)Nc1ccc2nc(N3CCCCCC3)sc2c1 | -4.19% (active)
24 | CC(C)(C#N)c1cc(C(=O)Nc2cc(Nc3ncccc3-c3ncnc4nc[nH]c34)ccc2F)cc(C(F)(F)F)c1 | 90.2% (inactive)
25 | COc1cc2ncnc(-n3ncc4cc(NC(=O)Nc5ccc(Cl)c(Cl)c5)ccc43)c2cc1OC | -70.5% (active)
26 | O=C(c1ccccc1)C1CCC1 | 110% (inactive)
27 | Cc1ccc(=O)[nH]n1 | 103% (inactive) and 104% (inactive)
28 | CCNC(=O)Oc1ccc(/C(=C(/C)c2ccc(Cl)cc2)c2ccc(OCCN3CCCCCC3)cc2)cc1 | 4.44% (active)
29 | COc1ccc(-c2nc(SCCC(C)C)nc(Nc3ccc(C(=O)O)cc3)c2C#N)cc1 | 105% (inactive)
30 | O=C(c1ccc(Br)cc1)C(Br)C(c1ccc(Cl)cc1)C(c1ccccc1)[N+](=O)[O-] (stereo not given) | 80.7% (inactive)
31 | COc1cc(/C=C/c2cc(/C=C/c3ccc(O)c(OC)c3)n(-c3ccccc3)c(=O)n2)ccc1O | 63% (inactive)
32 | C=CCn1c(SCC(=O)Nc2cccc(C(=O)/C=C/c3cccc([N+](=O)[O-])c3)c2)nc2ccccc2c1=O | 89.2% (inactive)
33 | O=C1c2cccnc2-c2ncccc21 | 100% [100 µM] (inactive)
34 | COc1ccc2c(c1)cn1c3ccc(O)cc3nc(N)c21 | 14.2% (inactive)
35 | COc1ccc(C(=O)c2cc(C)c(OC)c(C)c2)c(OC)c1N(C(=O)CCl)C(=O)CCl | 3.62% (active)
36 | [O-][n+]1c2ccccc2[n+]([O-])c2c3ccccc3[nH]c21 | -36.6% (active)
37 | COc1ccc(C(=O)C(Br)C(Br)C(=O)O)cc1 (stereo not given) | 93% (inactive)
38 | CCCCNc1nc(NC(C)(C)C)nc(NC(C)(C)C)n1 | 78.5% (inactive)
39 | COc1cc2c3c(n(CCCNC4CCCCC4)c(=O)c2cc1OC)-c1cc2c(cc1C3=O)OCO2 | 78.8% (inactive)
40 | O=C1CC[C@@H](C(=O)N[C@H]2CSSC[C@@H](C(=O)N/C=C/c3ccc(O)cc3)NC(=O)[C@H](Cc3ccccc3)NC(=O)[C@@H]3CCCN3C(=O)[C@@H]3CCCN3C2=O)N1 | 89.5% (inactive)
